This is one part of a sample in which hits are shown more often than they occur.
RT RNaseH block: blocks HIV-1 RNase H cleavage of RNA/DNA duplex; P04585; RT-RNase H RNA/DNA duplex cleavage, fluorescence; inhibition, % at 10 µM; hit rate 1.9% among 65,000; in the data active means inhibition above about 50%
A number is an active result; n = inactive.

SMILES	RT RNaseH block
CCOC(=O)CN1C(=O)C(C)(C)Oc2ccc(C(=O)Nc3ccccc3)cc21	n
O=S(=O)(C/C(=C/CO)S(=O)(=O)c1ccccc1)c1ccccc1	n
CC(=O)n1c2ccccc2c2c1c1ccccc1n2C	57
Cc1cc2oc3c(c(=O)c2cc1C)C(c1cccc(Br)c1)N(Cc1ccco1)C3=O (stereo not drawn)	n
CCOC(=O)c1cc2c(=O)n3cccc(C)c3nc2n(C)c1=N	n
O=C(COC(=O)c1ccc(S(=O)(=O)N2CCCC2)cc1)NCc1ccccc1	n
Cc1cc(NC(=O)CC(C)(C)C)nc2c1c(=O)oc1ccccc12	n
O=C(CNS(=O)(=O)c1cccc2nsnc12)NCc1ccc(Cl)cc1	n
CNC(=O)ON(C(=O)NC)C1N(C)C(=S)SC1(C)C (stereo not drawn)	n
CC1=CS/C(=C(/C#N)C(=O)N2CCCCC2)N1c1ccccc1	n
CCC(=O)N1CCc2cc(S(=O)(=O)NC(CC(C)C)C(=O)N3CCc4ccccc43)ccc21 (stereo not drawn)	n
O=C(COc1ccc(Cl)cc1Cl)NC(=O)N1CCOCC1	n
CCN1CC=C2C(C#N)=C(N)C(C#N)(C#N)C(c3cc(Cl)ccc3Cl)C2C1 (stereo not drawn)	n
COc1ccc(C2N(c3cc(Cl)ccc3OC)C(=O)C3CCCN32)cc1 (stereo not drawn)	n
CCCN(CCC)S(=O)(=O)c1ccc(C(=O)Nc2nnc(CSC)o2)cc1	n
COc1ccccc1/C=C/CN1CC(C)OC(C)C1 (stereo not drawn)	n
CN1Cc2cc(C(=O)c3cc(Cl)cc(CSc4ncccn4)c3O)cnc2NC1=O	59
COC(=O)c1c(-c2ccc(F)cc2)csc1NC(=O)c1ccco1	n
N=c1c(C(=O)NC2CCCCC2)cc2c(=O)n3ccccc3nc2n1CCN1CCOCC1	n
O=C(COc1ccc(-n2cnnn2)cc1)NC(=O)NCc1ccccc1	n
COc1ccc(OC)c(S(=O)(=O)Nc2ccc(C(N)=O)cc2)c1	n
COc1ccc(C2c3c(-c4cc(Cl)c(C)cc4O)n[nH]c3C(=O)N2Cc2cccnc2)cc1OC (stereo not drawn)	n
Cc1n[nH]c(C)c1S(=O)(=O)N(CC(=O)N1CCc2ccccc21)c1ccc(C(C)C)cc1	51
CCn1c(CNC(=O)Cc2ccc(OC)cc2)nnc1SCC(=O)Nc1nccs1	n
Cc1cc(-c2cc(-c3ccc(Cl)cc3)nc(N)c2C#N)co1	n
SMILES	RT RNaseH block
O=C(CSc1nnc(-c2ccc(Cl)cc2)o1)N1CCN(c2ccccc2)CC1	50
O=C(Nc1ccc(N2CCCC2)cc1)c1cccc(F)c1	59
CC(c1ccccc1F)n1cc(C(=O)NCCc2ccco2)nn1 (stereo not drawn)	n
COC(=O)c1sccc1NC(=O)c1ccc(Br)o1	n
COc1ccc(C(=O)Nc2ccc(N3CCOCC3)cc2)cc1OC	n
CCOC(=O)C1=C(C)NC(SCc2cc(=O)[nH][nH]2)=C(C#N)C1c1cccs1 (stereo not drawn)	n
O=C(Nc1ccccc1C(F)(F)F)C1CC(=O)N(c2ccccc2F)C1 (stereo not drawn)	n
Cc1cc(C)c(NC2=NCC(=O)N2C2CCCCC2)c(C)c1	n
COc1cc2cc(C(c3nnnn3C3CCCCC3)N(C)C3CCCCC3)c(=O)[nH]c2cc1OC (stereo not drawn)	n
CN1C(=S)SC(C)(NO)C1(C)C (stereo not drawn)	51
CCOC(=O)c1c(C)n(C)c2c(C)cc(O)c(OC(=O)CC)c12	56
O=C(CSc1nnnn1-c1ccccc1)CC(=O)Nc1ccc(Cl)cc1	n
Cc1ccc(S(=O)(=O)N2CCN(c3nc(C)c4c(c3C#N)CC(C)(C)OC4)CC2)cc1	n
CCn1c2ccccc2c2nnc(SCCCn3c(=O)[nH]c4ccccc43)nc21	n
CNS(=O)(=O)c1cc(OC)ccc1OC	n
CCCN(CCC)CCCNC(=O)c1cc2cc3ccc(OC)cc3nc2o1	n
COC(=O)c1c(-c2ccccc2)csc1NC(=O)c1ccco1	n
COc1ccc(Cl)cc1-n1c(N)c(C(N)=O)sc1=S	74.8
CCSc1nc2c(c(=O)[nH]1)C(C(C)C)C(C#N)=C(N)O2 (stereo not drawn)	n
CCOC(=O)C(C)Sc1nnc(Cc2cc(=O)[nH]c(=O)[nH]2)n1-c1ccc(Cl)cc1 (stereo not drawn)	n
CCC(C)C(NC(=O)c1ccccc1NC(=O)c1ccc(OC)cc1)C(=O)NCc1ccco1 (stereo not drawn)	55
CCOC(=O)CS(=O)(=O)c1nc(-c2ccc(F)cc2)cc(C(F)(F)F)n1	55
CC1(C)CC(=O)C(C=NCCN2CCN(C(=O)C34CC5CC(CC(C5)C3)C4)CC2)=C(O)C1	n
Cc1ccc(-c2csc(N3CCC(NS(=O)(=O)c4ccc5c(c4)OCCO5)CC3)n2)cc1	n
COc1ccc(N=c2oc3c(OC)cccc3cc2C(=O)NCc2ccco2)cc1OC	n
SMILES	RT RNaseH block
N#CCc1nnc2n1-c1ccccc1CCC2	n
O=C(NCN1C(=O)C2C3C=CC(C3)C2C1=O)Nc1nccs1 (stereo not drawn)	55
O=C(Nc1ccccc1-c1nc2ccccc2o1)c1ccc2c(c1)OCCO2	n
Cc1onc(-c2c(F)cccc2Cl)c1C(=O)NCCc1ccc(S(N)(=O)=O)cc1	54
O=C(COc1ccc(N2CC(C(=O)O)CC2=O)cc1)Nc1cccc(C(F)(F)F)c1 (stereo not drawn)	n
Cc1cc(C)nc(N(C#N)S(=O)(=O)c2ccccc2)n1	n
CC(C)c1cc(CN2CCN(CCC#N)CC2)cc(C(C)C)c1O	n

Screening results (PubChem)
